Hits are enriched below; roughly 3.5% of the tested compounds scored in any of these assays.
GPR151 activ = activators of human GPR151 | Q8TDV0 | PathHunter beta-arrestin GPR151 cells, luminescence | activation, % at 11.2 µM | hit rate 1% among 650,000 | AID 1508602; in the data active means activation above about 4.9%
TEAD-YAP block = TEAD-YAP interaction inhibition; HEK-TIYL cells, TEAD-Gal4/YAP UAS-luciferase luminescence; inhibition, % at 9.12 µM; hit rate 1.4% among 640,000; AID 1259422; in the data active means inhibition above about 32%
MITF inh = human MITF inhibition, primary screen. AlphaScreen MITF homodimerization, bead proximity signal. inhibition, % at 2.6 µM. hit rate 0.91% among 650,000. O75030; in the data active means inhibition above about 50%
Target sequence (O75030 whole entry, looked up): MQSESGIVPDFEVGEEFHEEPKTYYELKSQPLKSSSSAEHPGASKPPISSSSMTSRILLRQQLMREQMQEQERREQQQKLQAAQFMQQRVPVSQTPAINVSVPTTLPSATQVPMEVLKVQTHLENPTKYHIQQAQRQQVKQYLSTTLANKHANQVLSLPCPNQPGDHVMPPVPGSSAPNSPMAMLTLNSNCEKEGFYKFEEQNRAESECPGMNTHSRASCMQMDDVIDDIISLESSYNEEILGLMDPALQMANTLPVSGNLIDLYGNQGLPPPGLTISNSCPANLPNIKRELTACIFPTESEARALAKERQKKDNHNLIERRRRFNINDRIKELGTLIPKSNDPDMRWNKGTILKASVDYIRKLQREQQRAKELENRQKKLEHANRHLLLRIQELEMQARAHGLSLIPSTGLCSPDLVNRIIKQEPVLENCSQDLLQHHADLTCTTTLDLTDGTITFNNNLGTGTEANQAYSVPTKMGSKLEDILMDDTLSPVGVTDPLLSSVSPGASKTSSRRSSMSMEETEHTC
FBW7 activator = human FBW7 E3 ligase activation, primary screen; AID 1259310; AlphaScreen FBW7–phospho-cyclin E peptide binding, activator screen; normalized activity (activation), % at 26.1 µM; hit rate 0.13% among 650,000; in the data active means normalized activity above about 1.9%;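 further: purified mutant Fbw7 with reduced substrate affinity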
Each line names hits and unclear results; the compound was inactive in the other large screens.

COc1cc2nc(Nc3ccccc3)nc(Nc3ccccc3)c2cc1OC	none
Cc1ccc2c(c1)CN(CCC(=O)NCc1cccs1)CC(C)O2 (stereo unspecified)	none
CCN(CC)c1nc(Nc2ccc3c(c2)OCO3)nc(Nc2ccncn2)n1	FBW7 activator 4.0
O=C(Nc1cccc(-c2nc3ccccc3[nH]2)c1)c1cc(=O)c2ccccc2o1	TEAD-YAP block 41.3
Cc1cc(-c2ccc(Cl)cc2)c(C#N)c(=S)[nH]1	none
CCC1(CC)NC(=O)N(CC(=O)Nc2ccc(C(N)=O)cc2)C1=O	none
CCSC1=C(C#N)C(c2ccccc2Cl)C(C(=O)Nc2ccccc2C)=C(C)N1 (stereo unspecified)	none
CC(C)CC(OC(=O)CN1C(=O)COc2ccccc21)C(=O)NC1CCCCC1 (stereo unspecified)	none
CSc1cccc(NC(=S)N(CCCN2CCCCCC2)Cc2ccco2)c1	none
Cc1nc(NCc2ccccn2)c2cc(C)sc2n1	none
O=C(c1cccs1)N1CCCC(c2nc(-c3ccncc3)ncc2-c2ccccc2)C1 (stereo unspecified)	TEAD-YAP block 51
CCn1c(N2CCC(C(=O)NC3CCN(Cc4ccccc4)CC3)CC2)nc2ccccc21	TEAD-YAP block 39
CC(C)c1ccc(-c2csc(NC(=O)c3ccco3)n2)cc1	none
Cc1nonc1C(=O)N/N=C/c1ccc(O)cc1O	MITF inh 81.5
COc1ccc(-c2nnc(SCC(=O)NCc3ccccc3)nc2-c2ccc(OC)c(OC)c2)cc1OC	TEAD-YAP block 47
Cc1ccc(CC(=O)Nc2ccncc2)cc1	TEAD-YAP block 42
CC(=O)N/C(=N\c1nc(C)cc(C)n1)Nc1ccccc1C	none
O=C1C(c2ccc(F)cc2)N(C2CCCCCCC2)C(=O)CN1C1CCCC1 (stereo unspecified)	none
CCCc1cc(=O)[nH]c(-n2nc(C)cc2NC(=O)c2cccc(Cl)c2)n1	FBW7 activator 2.4
COc1ccc(NC(=O)c2cnn3c2NC(c2ccco2)CC3C(F)(F)F)cc1 (stereo unspecified)	none
Cc1ccc(/C=c2\sc3nc4ccccc4n3c2=O)s1	TEAD-YAP block 54
Cc1cc(N2CCCC2)nc(Nc2ccc(NS(=O)(=O)c3cccc(F)c3)cc2)n1	TEAD-YAP block 54
CC(=O)N1CCc2cc(Br)cc(S(=O)(=O)Nc3cccc(Cl)c3)c21	none
CCC(=O)NC(=S)Nc1ccc(C(=O)O)c(Cl)c1	none
O=c1c(CN2CCN(c3cccc(C(F)(F)F)c3)CC2)coc2ccccc12	TEAD-YAP block 62
FC(F)(F)c1cccc(CNc2nc(-c3ccc(N4CCOCC4)nc3)nc3c2ncn3C2CCCCC2)c1	none
Cc1ccsc1C(=O)C1CCCN(Cc2ccc(N3CCNC3=O)cc2)C1 (stereo unspecified)	TEAD-YAP block 35
CCOC(=O)c1ccc(CN2C(=O)CSC2=O)cc1	none
CCC(=O)NC(c1ccc(C)cc1)c1ccc2cccnc2c1O (stereo unspecified)	TEAD-YAP block 88.1
COc1cccc(-c2nc3sc4c(c3c(=O)n2Cc2ccccc2F)CCCC4)c1	TEAD-YAP block 32.3
CCN1/C(=C/C(C)=C/c2sc3ccccc3[n+]2CCO)Sc2ccccc21	TEAD-YAP block 39.4
Cc1cccc(N/C=C2/CCCCC2=O)c1	none
N#C/C(=C\c1nn(CCO)c(N)c1C#N)c1ccco1	none
COC(=O)C1=C(C)NC2=C(C(=O)CC(c3cccs3)C2)C1c1ccsc1 (stereo unspecified)	TEAD-YAP block 33
Cc1nc2c(ccc3nc(NC(=O)C4=COCCO4)sc32)s1	TEAD-YAP block 79
COc1cc(/C=N\Nc2ccc([N+](=O)[O-])cn2)c(Br)cc1O	FBW7 activator 20
CCC(=O)NC1=C(Nc2ccc(N)cc2)C(=O)c2ccccc2C1=O	none
O=S(=O)(c1cccc(-c2nnc(SC/C=C/c3ccccc3)o2)c1)N1CCOCC1	none
O=C(Cc1ccccc1)N/N=C/c1cccc2ccccc12	none
Cc1cc(-c2ccc(S(=O)(=O)N3CCN(C)CC3)cc2)on1	none
Cc1ccccc1OCC(=O)NNC(=O)Nc1ccc(Cl)cc1	TEAD-YAP block 59.3
Cc1cc(-c2ccc(NC(=O)[C@H]3COc4ccccc4O3)cc2)ccn1	TEAD-YAP block 75
CC(Oc1ccccc1F)C(=O)Nc1cccc(-c2ccc(N3CCOCC3)nn2)c1 (stereo unspecified)	TEAD-YAP block 42
CCOC(=O)c1c(NC(=O)c2cc(-c3cccs3)on2)sc(C)c1C	FBW7 activator 2.8
O=C(Nc1cc(-c2ccc(Br)cc2)[nH]n1)c1ccccc1	none
CCCOc1ccc(C(=O)CCNC(C)C(=O)O)cc1 (stereo unspecified)	none
NC(C(=O)O)C(O)c1ccccc1 (stereo unspecified)	none
CCCCOc1ccc(-c2nn(-c3ccccc3)cc2/C=c2\sc3nc(=O)c(Cc4ccccc4)nn3c2=O)cc1C	MITF inh 75.9
Clc1ccccc1CN1CCN(c2ccccn2)CC1	none
O=C(COc1ccccc1)NCCCS(=O)(=O)N1CCN(c2ncccn2)CC1	none
Cc1ccc(Nc2ccc3nonc3c2[N+](=O)[O-])c(C)c1	FBW7 activator 2.5
Cc1[nH]nc2c1C(c1cc(Br)c(C)s1)C(C#N)=C(N)O2 (stereo unspecified)	TEAD-YAP block 33
O=c1[nH]nc(N/N=C/c2c(O)ccc3ccccc23)c(=O)[nH]1	none
COc1cc(/C=C/C(=O)Nc2ccc3nc(N4CCN(c5ncccn5)CC4)cc(C)c3c2)cc(OC)c1OC	TEAD-YAP block 42.2
Cn1nccc1Nc1nc2ccc(C(=O)NC3CC3)cc2s1	none
CC(C)(C)c1ccc(-c2cc(C(=O)Nc3ccc(F)cc3)c3ccccc3n2)cc1	none
COc1ccc(C)cc1-n1c(C)cn2c3c(=O)n(C)c(=O)n(C)c3nc12	TEAD-YAP block 45
Cc1cc(O)cc(O)c1/C=N/NC(=O)c1cc(-c2ccccc2)n[nH]1	TEAD-YAP block 32.9
O=S(=O)(NCc1ccccn1)c1ccc(Cc2ccc(S(=O)(=O)NCc3ccccn3)cc2)cc1	TEAD-YAP block 59
COc1ccc(C(=O)c2sc3nc(C)ccc3c2N)cc1OC	TEAD-YAP block 32.9
N=C1S/C(=C\c2ccc(-c3ccc(Cl)cc3Cl)o2)C(=O)N1c1ccc(OC(F)(F)F)cc1	none
CCOc1ccccc1-c1cc(C(=O)N/N=C(/C)c2ccccc2)[nH]n1	TEAD-YAP block 49.6
COc1ccc(/C=C2\C(=O)ON=C2C)cc1O	MITF inh 52
O=C(NCCCn1ccnc1)C(=O)NCC1OCCN1S(=O)(=O)c1ccccc1 (stereo unspecified)	none
C#CCN(C)C(=O)c1cnc2sc3cc(OC)ccc3n2c1=O	none
CCOc1ccc(C(=O)Nc2sc(C)c(C)c2C#N)cc1	none
COC(=O)c1ccc(NC(=O)CN(c2ccc(F)cc2)S(C)(=O)=O)cc1	none
COc1ccc2c(c1)N(C)/C(=C/c1cccc[n+]1C)S2	TEAD-YAP block 77.4
O=[N+]([O-])/C(=C/c1ccc2c(c1)OCCO2)c1ccccc1	TEAD-YAP block 65.2
COc1cccc(C2=CC(c3ccccc3C)n3nnnc3N2)c1 (stereo unspecified)	TEAD-YAP block 44
C=CCNC(=O)c1ccccc1N(Cc1ccccc1)S(=O)(=O)c1ccc(OC)cc1	TEAD-YAP block 55
COc1cc(NC(=O)c2ccc3nc(-c4ccc(N5CCN(C)CC5)cc4)sc3c2)cc(OC)c1OC	TEAD-YAP block 62

Source: PubChem (The Scripps Research Institute Molecular Screening Center)
